The full list was thinned out, with hits kept by preference.
Pf Dd2 inh = blocks in vitro growth of P. falciparum Dd2 | P. falciparum Dd2 growth, SYBR Green, 72 h | Potency, µM (series often up to 28.9 µM), for the others: top-dose activity, negative = inhibition, actives largely listed as inhibitors | 4.3% of 120,000 active | AID 1347417; active = well fitted inhibition curve with a large enough effect;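 note: plate controls were DMSO vehicle for no effect and reference drug for full effect; nearly all actives have a fitted effect of over 65% in size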
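Infected erythrocytes (Dd2, 0.3% parasitemia, 2.5% hematocrit final) are added to compound in RPMI-1640/Albumax II medium, grown 72 h at 37C in low oxygen, then lysed with saponin/Triton-X containing SYBR Green and read by fluorescence.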
* hit, by the source's call; i = inactive; [ ] = dose if it differs, or a comment. Potency is the fitted concentration of half-maximal effect.

SMILES	Pf Dd2 inh
Cc1ccccc1NC(=O)N1CC(C(=O)N(C)C)C2(CCOCC2)C1 (stereo unspecified)	-10%
CN1Cc2cccn2CC1CNC(=O)Cc1ccccc1 (stereo unspecified)	-19%
CC(C)NC(=O)N1C[C@@H]2C[C@H]1C(=O)N(C)c1ccccc1O2	5%[44.1 µM]
COc1ccc(-c2nn(-c3ccccc3C)cc2CN(C)Cc2cn(C)nc2C)cc1F	i
O=C1c2c(nc(COc3ccc4c(c3)OCO4)n2Cc2ccccc2)NCCN1CCOc1ccccc1	i
c1ccc(COc2ccc(CN3CCN(C4CCNC4)CC3)cc2)cc1 (stereo unspecified)	8.9µM*
COCCc1nncn1C1CCN(S(=O)(=O)c2cccc(C)c2)CC1	i
CCc1cccc(-n2nnnc2N2CCN(C(=O)NC(C)c3ccccc3)CC2)c1 (stereo unspecified)	-14%
Cc1noc(C)c1C(=O)N[C@H]1CO[C@H]2[C@@H]1OC[C@H]2OCc1ccccc1	10%[44.1 µM]
CCc1ccc(-n2c(=O)c3c(C)c(C(=O)N(C)C)sc3n(Cc3cccc(C)c3)c2=O)cc1	31%
COc1ccc(NC(=O)c2ccco2)cc1NC(=O)COc1ccc(Cl)cc1C	16%
CC1=C[C@@H](CNS(=O)(=O)c2ccc(C)cc2)[C@H](C(C)C)C[C@H]1CC(=O)N(C)Cc1cccnc1	13µM*
CCc1cccc(-n2nnnc2N2CCN(C(=O)Nc3ccc(C)c(Cl)c3)CC2)c1	-23%
CSc1ccc(-c2nc(CN3CCOC(CCO)C3)c(C)o2)cc1 (stereo unspecified)	-10%
Fc1ccc(Nc2nc(-c3cccc(Cl)c3)c3c(n2)-c2ccccc2OC3)c(F)c1	-15%
COc1nnc(-c2ccc(N3CCCCC3)c(NC(=O)c3ccc(C)cc3)c2)c2ccccc12	-8%
COc1ccc(-c2cc(N3CCCC(NC(=O)c4ccc(N(C)C)cc4)C3)n[nH]2)cc1 (stereo unspecified)	i
O=C(NCc1cccnc1)C1CCc2nnc(-c3ccc(Cl)nc3)n21 (stereo unspecified)	12%
CN(C)CCNC(=O)c1nc2nc(-c3ccccc3)c(-c3ccc(Cl)cc3)cc2n1C	5µM*
O=C(c1ccc(F)cc1)N1CCC2(CC1)CC(N(Cc1ccccc1)C1CC1)CCO2 (stereo unspecified)	-10%
O=C(O)c1cc(-c2ccc3cc[nH]c3c2)cc(S(=O)(=O)N2CCSCC2)c1	-25%
CN(C)[S+](=O)([O-])c1ccc2c(c1)OCCN(CCc1ccccc1)C2	i
CN(CC1CCN(CCc2cccc(F)c2)CC1)C(=O)COc1cccnc1	-25%
CCn1nccc1C(=O)N1C[C@@H](CO)[C@H](c2ccccn2)C1	27%
O=C(NCc1ccccn1)C1CCCN(c2nc3ncccc3o2)C1 (stereo unspecified)	-1%[44.1 µM]
SMILES	Pf Dd2 inh
CCc1ccc2nc(N3CCN(C(=O)C4CC4)CC3)sc2c1	i
Cc1nc2c(c(-c3ccc(O)cc3)n1)CN(Cc1cccc3ccccc13)CC2	-1%
COc1cccc(CCC(=O)N2CCN(C(=O)c3nnn4c3COC(c3ccc(C)cc3)C4)CC2)c1 (stereo unspecified)	-19%
CCn1cc(NC(=O)C[C@H]2NC(=O)c3ccccc3NC2=O)c(C)n1	6%
COc1ccccc1-c1cc2c(ccn2C)c(C(=O)NCc2c(C)cc(C)[nH]c2=O)n1	i
COc1cc(OC(F)(F)F)ccc1C(=O)N1CCC2CC(=O)NCCC2C1 (stereo unspecified)	19%
O=C(C[C@H]1NC(=O)c2ccccc2NC1=O)Nc1n[nH]c(CCC2CCCC2)n1	-8%
CC(=O)Nc1ccc(CN2CCC(N3CCNC3=O)CC2)cc1	6%
COc1ccc(CN2CCC3(CN[S+](=O)([O-])c4ccccc4N3)C2)cc1 (stereo unspecified)	i
COc1cccc(C(=O)N[C@@H]2CN(c3ncccn3)C[C@H]2CN(C)C)c1	-2%
O=C1CCCCC(C(=O)NCc2ccc(Cl)cc2)N1 (stereo unspecified)	11%
CC1=C(C(=O)Nc2ccc(C)cc2)C(c2ccccc2Cl)n2nnnc2N1 (stereo unspecified)	23%
c1ccc(-c2nc(-c3cnccn3)no2)c(OC2CCNC2)c1 (stereo unspecified)	i
Cc1nc(-c2c3n(c(=O)n(CC(=O)Nc4cccc(Cl)c4)c2=O)CCCCC3)no1	-14%
Cc1ccc2c(c1)c(=O)c(C(=O)c1ccccc1)cn2Cc1ccccc1F	13µM*
CC1(c2ccccc2)N(Cc2ccccc2F)C(=O)OC12CCN(C(=O)Cc1ccc(O)cc1)CC2 (stereo unspecified)	-6%
CCCCNC(=O)CCc1c(C)nc2c(c(C)nn2-c2ccccc2)c1C	-23%
Cc1cc(SCC(=O)Nc2ccc(Cl)cc2)nc2ccccc12	i
CCCCN(C)CCNC(=O)C1CCN(c2nc3ccc(CC)cc3s2)CC1	10µM*
COc1cc(OC)cc(C(=O)NCC2CCCN(C(=O)C3=C(C)OCCO3)C2)c1 (stereo unspecified)	-6%
COc1cccc(CNCc2cccn2-c2nnc(N3CCN(c4ccccc4)CC3)s2)c1	10µM*
CCOc1ccc2nc(N(Cc3cccnc3)C(=O)C3CCCCC3)sc2c1	2.2µM*
Cc1nn(-c2ccc(C(F)(F)F)cc2)c(C)c1[C@@H]1C=C[C@@H](NC(=O)c2cccs2)C1	2.8µM*
O=c1c2c(CO)c(-c3ccc(F)cc3)nn2ccn1Cc1cc(=O)n2ccccc2n1	i
COc1cccc(-c2cn3c(n2)sc2cc(C(=O)NCCC4=CCCCC4)ccc23)c1	i

Source: PubChem BioAssay
